From PubChem
Compounds with a hit are over-represented: about 3.4% of the library has one in this group of screens.
MITF primary: human MITF inhibition, primary screen. inhibition, % at 2.6 µM. AlphaScreen MITF homodimerization, bead proximity signal. 0.91% of 650,000 active. O75030; in the data active = inhibition above about 50%
FBW7 act: human FBW7 E3 ligase activation, primary screen | 0.13% of 650,000 active | Q969H0 | AlphaScreen FBW7–phospho-cyclin E peptide binding, activator screen | normalized activity (activation), % at 26.1 µM; in the data active = normalized activity above about 1.9%;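 note: purified mutant Fbw7 with reduced substrate affinity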
Target sequence (Q969H0 whole entry, looked up): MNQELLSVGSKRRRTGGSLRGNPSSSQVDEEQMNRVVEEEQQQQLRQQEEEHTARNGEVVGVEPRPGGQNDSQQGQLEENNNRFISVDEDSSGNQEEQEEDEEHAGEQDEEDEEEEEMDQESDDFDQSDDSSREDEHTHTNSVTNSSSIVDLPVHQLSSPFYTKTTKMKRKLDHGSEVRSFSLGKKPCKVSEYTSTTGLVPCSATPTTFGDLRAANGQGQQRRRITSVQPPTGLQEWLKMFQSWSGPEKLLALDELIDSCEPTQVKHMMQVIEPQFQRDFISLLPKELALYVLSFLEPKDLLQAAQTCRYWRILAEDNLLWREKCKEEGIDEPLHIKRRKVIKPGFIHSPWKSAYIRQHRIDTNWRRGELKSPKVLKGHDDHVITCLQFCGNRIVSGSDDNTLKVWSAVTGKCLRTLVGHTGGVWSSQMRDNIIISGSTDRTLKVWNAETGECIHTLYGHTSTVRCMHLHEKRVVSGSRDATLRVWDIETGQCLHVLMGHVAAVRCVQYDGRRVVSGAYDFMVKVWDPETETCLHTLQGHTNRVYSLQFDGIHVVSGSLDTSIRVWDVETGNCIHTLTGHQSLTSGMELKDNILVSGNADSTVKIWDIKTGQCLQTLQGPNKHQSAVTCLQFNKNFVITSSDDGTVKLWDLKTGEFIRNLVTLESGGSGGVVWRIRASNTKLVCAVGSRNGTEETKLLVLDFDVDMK
TEAD-YAP inh: TEAD-YAP interaction inhibition; HEK-TIYL cells, TEAD-Gal4/YAP UAS-luciferase luminescence; inhibition, % at 9.12 µM; 1.4% of 640,000 active; AID 1259422; in the data active = inhibition above about 32%
GPR151 ag: activators of human GPR151; Q8TDV0; PathHunter beta-arrestin GPR151 cells, luminescence; activation, % at 11.2 µM; 1% of 650,000 active; in the data active = activation above about 4.9%
Large screens that a line does not name were inactive; ! = a repeat was not active.

Nc1nc2ncc(CNc3ccc(C(=O)NC(CCC(=O)O)C(=O)O)cc3)nc2c(=O)[nH]1 (stereo not drawn)	none
COC(=O)c1ccc(/C=N/NC(=O)c2cc3ccccc3cc2O)cc1	none
O=C(c1ccccc1)N1CCN(c2nc(-c3ccccc3)c3ccccc3n2)CC1	FBW7 act 2.2
Cc1cccc(C(=O)Oc2ccc(C)c(C)c2)c1	none
CCN1C(=O)CC(C(=O)Nc2ccc(Br)cc2)SC1=Nc1ccc(Br)cc1 (stereo not drawn)	none
COc1ccc(CNC(=O)c2c(C)[nH]c(C(C)=O)c2C)cc1	TEAD-YAP inh 58
Cc1cc(Cl)ccc1OCC(=O)Nc1ccccn1	TEAD-YAP inh 67.4
CC(NS(=O)(=O)c1cccc(C(=O)O)c1)c1ccccc1 (stereo not drawn)	none
CCOC(=O)c1c(C)oc2nc(CN3C(=O)NC4(CCC(C)CC4)C3=O)nc(N)c12 (stereo not drawn)	none
Oc1ccc(-c2cnn3c(N4CCC(O)CC4)ccnc23)cc1	TEAD-YAP inh 52
COC(=O)c1sc(SC)nc1Nc1ccnc(Nc2cc(OC)ccc2OC)c1	TEAD-YAP inh 48.2
C=CCOc1ccc(C(=O)Nc2ccc(S(=O)(=O)N3CC(C)OC(C)C3)cc2)cc1 (stereo not drawn)	TEAD-YAP inh 39.2
O=C(N/C(=C/c1ccc([N+](=O)[O-])cc1)c1nc2ccccc2[nH]1)c1ccco1	none
Cc1ccc(N2C(=O)C3C4c5ccccc5C(C=O)(c5ccccc54)C3C2=O)cc1[N+](=O)[O-] (stereo not drawn)	TEAD-YAP inh 34
COc1cccc(OC)c1OCCOc1ccccc1[N+](=O)[O-]	none
CCOC(=O)C1=C(C)N=c2s/c(=C\c3cccc(OCc4ccccc4)c3)c(=O)n2C1c1ccc2c(c1)OCO2 (stereo not drawn)	none
COCCOC(=O)C1=C(C)NC2=C(C(=O)CC(c3ccc(OC)c(OC)c3)C2)C1c1cccc(C)c1 (stereo not drawn)	TEAD-YAP inh 43.2
COC(CNC(=O)c1cnn2c(C)c(Cc3c(C)cc(C)cc3C)c(C)nc12)OC	TEAD-YAP inh 50.1
CNc1nc(NCc2ccco2)nc(N)c1[N+](=O)[O-]	none
CC(C)n1cnc2c(NCc3ccccc3)nc(-c3ccc(N4CCOCC4)nc3)nc21	none
COc1ccc(-c2nc(Nc3cc(OC)c(OC)c(OC)c3)c3[nH]cnc3n2)cn1	TEAD-YAP inh 57
COc1ccc(N2CCN(C(=O)COc3cccc(C)c3C)CC2)cc1	none
O=C(c1ccc(Nc2nccc(-c3cncc(N4CCOCC4)c3)n2)cc1)N1CCOCC1	TEAD-YAP inh 51
O=C1NC(=S)N/C1=C/c1ccc(-c2ccc3c(c2)C(=O)OC3)o1	FBW7 act 2.5
COCCNc1ccnc2c(-c3ccc(C(=O)NC4CC4)cc3)cnn12	none
Cc1cccc(OCc2nc(-c3ccc(NC(=O)c4cccs4)cc3)no2)c1	none
COc1cccc(C2=CC(c3cc(Br)ccc3F)n3nnnc3N2)c1 (stereo not drawn)	TEAD-YAP inh 46
CC(=O)OC(=C(Cl)Cl)c1ccc(C(OC(C)=O)=C(Cl)Cl)cc1	TEAD-YAP inh 41.7
CC(COc1ccc2ccccc2c1)Nc1cc(Cl)ncn1 (stereo not drawn)	none
COCCCN1C(=S)NC2c3ccccc3OC1(C)C2C(=O)N(C)C (stereo not drawn)	none
Clc1ccc(-n2ncc3c(N4CCCCC4)ncnc32)cc1	TEAD-YAP inh 96
CSCCOC(=O)c1[nH]c2c(c1C)C(=O)CC(c1ccco1)C2 (stereo not drawn)	TEAD-YAP inh 50.2
COc1ccc(OC)c(CN(C)CCc2ccccn2)c1	none
COc1cc(Nc2nc(NC3CC3)c3ncn(-c4ccsc4)c3n2)cc(OC)c1OC	TEAD-YAP inh 34
O=C(Nc1cccc(F)c1)c1ccccc1NS(=O)(=O)c1ccccc1	none
Cc1cc(NC(=O)NCc2ccccc2)n(C)n1	none
Oc1c(CN2CCOCC2)cc(COCc2ccccc2)c2cccnc12	MITF primary 86, TEAD-YAP inh 74
CCC(C)(C)n1nnnc1C(c1ccc(O)cc1)N1CCc2ccccc2C1 (stereo not drawn)	TEAD-YAP inh 77.2
Oc1ccccc1CNCc1ccccn1	MITF primary 76.5
O=C(c1ccc(-n2cccc2)cc1)N1CCN(Cc2csc(-c3ccccc3)n2)CC1	TEAD-YAP inh 60
O=C(N/N=C/c1ccc(O)cc1)c1n[nH]c2c1CCC2	TEAD-YAP inh 59
COCCOC(=O)C1=C(C)NC2=C(C(=O)CC(c3cccs3)C2)C1c1cccs1 (stereo not drawn)	none
O=[N+]([O-])c1ccc(OCCOc2ccc(S(=O)(=O)N3CCOCC3)cc2)cc1	none
CCOc1ccc(C2NN=C(c3ccccc3)S2)cc1 (stereo not drawn)	TEAD-YAP inh 71
O=C1NC(=Nc2ccc(O)cc2)S/C1=C\c1ccc(F)cc1	TEAD-YAP inh 32
CCc1nc2ccc(Nc3nccc(-c4cncc(N5CCOCC5)c4)n3)cc2o1	TEAD-YAP inh 34
Cc1nc2ccccc2n1CC(O)COc1ccc(C(C)(C)C)cc1 (stereo not drawn)	TEAD-YAP inh 47
COCCN1CNc2c(c(=O)n(C)c(=O)n2C)C1	none
O=[N+]([O-])c1nn(-c2ccc(Cl)cc2)n(O)c1=Nc1ccc(Cl)cc1	none
COC(=O)c1c(NC(=O)COc2ccc(Cl)cc2)sc2c1CCC(C(C)(C)C)C2 (stereo not drawn)	none
N=C1c2ccccc2C(=O)C1c1ccccc1 (stereo not drawn)	MITF primary 65
N#C/C(=C\c1ccc(Cl)c([N+](=O)[O-])c1)c1nn(CCO)c(N)c1C#N	none
COc1ccc(-n2nc(C(=O)NCC(=O)NCCN(C)CCc3ccccn3)c3ccccc3c2=O)cc1Cl	TEAD-YAP inh 33
CC(C)(C)c1ccc(-c2ccc(OCCN3CCCC3=O)nc2)cc1	TEAD-YAP inh 52
Cc1ccc(C(=O)C(C)OC(=O)c2ccc3c(c2)C(=O)N(c2ccccc2C)C3=O)cc1 (stereo not drawn)	none
Oc1cccc(-c2cnn3c(NCc4ccccn4)ccnc23)c1	TEAD-YAP inh 56
Cc1cccc(Nc2nc(N3CCOCC3)c3ccccc3n2)c1	TEAD-YAP inh 37.8
CC(=O)N1C(=O)/C(=C2\SC(=S)N(c3ccccc3F)C2=O)c2ccccc21	none
O=C(COc1ccc(Br)cc1Br)Nc1ncn[nH]1	TEAD-YAP inh 44.2
CCCOc1ccc(C(=O)NC(=S)Nc2ccccn2)cc1	TEAD-YAP inh 50.8
CC(C)N(CCNC(=O)c1cccc(-c2ccccc2)n1)C(C)C	none
CCc1nnc(NC(=O)CSc2nnc(-c3cccnc3)n2-c2ccccc2C)s1	none
Cc1cc(C(=O)CSc2nnc(N)s2)c(C)n1Cc1cccs1	TEAD-YAP inh 58.4
COc1ccc(/C=C/c2cccc[n+]2C)c(OC)c1	none
O=C(CCCCn1c(=O)[nH]c2ccsc2c1=O)N1CCc2ccccc2C1	none
O=C(COc1ccc(Cl)cc1Cl)Nc1ccccc1	TEAD-YAP inh 36.3
CCOC(=O)c1ccc(OCCCN2CCCCCC2)cc1	none
OCCCNc1ccc2ncc(-c3cccc(Cl)c3)n2n1	TEAD-YAP inh 53
CN1CC=C2C(C#N)=C(N)C(C#N)(C#N)C(c3cccc4ccccc34)C2C1 (stereo not drawn)	none
